RAD54 inh: blocks human RAD54 Holliday junction branch migration; inhibition, % at 10.4 µM; Q92698; FAM/BHQ fluorescence; 0.14% of 360,000 active;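 active = mean normalized replicate activity at least 40 and at least half of replicates scoring 40 or more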;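 also: 0% = median of neutral control wells and 100% = median of positive control wells; inhibitors cause a drop in the FAM fluorescence signal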
RAD52 anneal inh: inhibitors of human RAD52 DNA annealing | AID 651710 | 0.46% of 360,000 active | recombinant RAD52 DNA annealing, FRET fluorescence | inhibition, % at 18.7 µM;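 active = every replicate showing at least 50% inhibition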
DNA FID counter: counter-screen for HCV NS3 helicase inhibitors: DNA intercalator displacement. DNA fluorescent intercalator displacement, fluorescence. inhibition, % at 7.9 µM. 0.17% of 290,000 active. AID 1845; in the data active = inhibition above about 37%;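 also: 0% = vehicle and 100% = reference compound; higher means more ethidium bromide displaced from hairpin DNA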
beta cell repl: inducers of beta-cell replication in MIN6 cells. MIN6 cells proliferation, ATPlite luminescence, 48 h; cells starved in 0.2% serum; 100% = growth in 10% serum. proliferation, % at 10 µM. 0.29% of 330,000 active. AID 2380;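 active = compounds whose signal lies at least 3.5 SD above the mean of all wells on their plate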;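 also: 0% = DMSO-treated cells in low-serum medium and 100% = 10% serum control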
UBC13 inh: inhibitors of human UBC13 polyubiquitin chain formation; P61088; TR-FRET; inhibition, % at 20 µM; 0.47% of 330,000 active; in the data active = inhibition above about 45%, passing the limit was not always enough
Target sequence (P61088 whole entry, looked up): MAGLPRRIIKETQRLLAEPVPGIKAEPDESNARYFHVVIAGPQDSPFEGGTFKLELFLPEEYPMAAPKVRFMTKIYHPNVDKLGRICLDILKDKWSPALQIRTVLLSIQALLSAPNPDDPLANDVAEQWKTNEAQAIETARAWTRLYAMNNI
PREPL inhibitor: human PREPL enzyme inhibition; Q4J6C6; recombinant PREPL, fluorescence polarization activity-based probe; inhibition, % at 5.96 µM; 0.68% of 320,000 active; in the data active = inhibition above about 43%;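 also: 0% = enzyme with DMSO and 100% = wells lacking enzyme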
Active calls of the source: *; x = not tested or not shown; ! = repeats disagree. In the library only some 1.3% were active in any assay of this set; here they are far more common.

SMILES	RAD54 inh	RAD52 anneal inh	DNA FID counter	beta cell repl	UBC13 inh	PREPL inhibitor
COc1ccccc1NC(=O)N1CC[C@H]2[C@@H]1c1cc(-c3ccccc3)ccc1N(C)[C@H]2CO	17	58*	x	x	x	x
Cc1cc2nc3ccc(=[N+](C)C)cc-3sc2cc1N	x	x	104*	x	x	x
COc1ccc2c3c([nH]c2c1)[C@H](CO)N(C(=O)c1cccc(F)c1)CC31CCN(C(=O)CC2CC2)CC1	x	-11	x	x	x	x
C[C@H]1CN([C@@H](C)CO)C(=O)Cc2cc(NC(=O)CCCN(C)C)ccc2O[C@H]1CN(C)Cc1ccc(Oc2ccccc2)cc1	14	42	x	x	x	x
C[C@H](CO)N1C[C@H](C)[C@@H](CN(C)C(=O)C2CCC2)Oc2ncc(C#CC3CCCC3)cc2C1=O	6	-5	x	x	x	x
CCOc1ccc(N2C(=O)C3C(C2=O)C3(c2ccccc2)c2ccccc2)cc1 (stereo not given)	-13	-3	-28	0	8	18
CCC(C)C(=O)Nc1nc(-c2ccc3c(c2)NC(=O)CO3)cs1 (stereo not given)	x	x	-16	2	8	10
C[C@@H]1CCCCO[C@@H](CN(C)C(=O)Nc2ccc(F)cc2)[C@@H](C)CN([C@@H](C)CO)C(=O)c2cc(NC(=O)Nc3ccc(C(F)(F)F)cc3)ccc2O1	x	-5	x	x	x	x
CCN(CC)c1ccc2nc3ccccc3[n+](CC)c2c1	54*	x	31	-4	-431	14
CCCCN(C)CC(O)Cn1cc(/C=C/C(=O)c2ccc(C)cc2)c2ccccc21 (stereo not given)	10	-4	23	-7	26	45*
OCCC1CN(Cc2c(F)cccc2Cl)CCN1C1CCCCC1 (stereo not given)	-10	-16	10	0	2	-6
Cc1ccc(-c2ccc(C3[C@@H]4CN(Cc5cccc(F)c5)C[C@H]3N4)cc2)cc1 (stereo not given in full)	x	54*	x	x	x	x
CCCC[n+]1c2ccccc2cc2ccccc21	7	-11	38*	-5	-3	22
C=CCNc1nc2cc(-c3ccccc3C)sc2c(=O)n1C	4	-74	x	x	x	x
CC(C)(C)NC(=O)c1ccc2nsnc2c1	x	-12	3	0.0*	2	1
Clc1cccc(/C=N/Nc2nc(Cl)nc3ccccc23)c1	-1	x	0	-5	-7	46*
CC(C)OP(=O)(c1ccc(N(C)C)cc1)C(O)c1ccncc1 (stereo not given)	2	x	-3	0	12	4
COc1ccccc1CN1CCC(CNS(=O)(=O)c2cc(-c3onc(C)c3C)ccc2OC)CC1	-2	-5	44*	-7	11	14
CN1C(=O)c2cc(NC(=O)Nc3ccc(Cl)cc3)ccc2OC[C@@H]2O[C@H](CC(=O)NCCN3CCCCC3)CC[C@@H]21	18	54*	x	x	x	x
C[C@H]1CN([C@@H](C)CO)C(=O)c2cc(C3=CCCCC3)cnc2O[C@H]1CN(C)C(=O)c1ccc2c(c1)OCO2	2	10	x	x	x	x
CN(C)CC#Cc1ccc([C@@H]2[C@@H](CO)N3CCCCN(C(=O)Nc4ccccc4F)C[C@H]23)cc1	-13	54*	x	x	x	x
COc1cc(NC(=O)c2ccc(Cl)cc2)c(OC)cc1NC(=O)CN1CCCCC1	x	5	8	-2	1	19
CN(C)CCCN(C(=O)c1ccc2c(c1)OCCO2)c1nc2ccc(Cl)cc2s1	3	33	40*	-7	10	-3
COc1cccc(-c2ccc([C@H]3[C@H](CO)N4C(=O)CN(C(=O)c5ccncc5)C[C@@H]34)cc2)c1	x	-18	x	x	x	x
CN1CCN(c2nc(-c3ccc(Cl)cc3)nc3ccccc23)CC1	34	5	39*	-6	10	x
CCOc1ccc2[nH]c3c(N4CCN(c5ccccn5)CC4)ncnc3c2c1	7	x	-3	-5	10	68*
O=C1c2ccccc2-c2onc3ccc(NCCCn4ccnc4)c1c23	x	x	69*	-1	-326	110*
CO[C@H]1CN(C)C(=O)c2ccc(NC(=O)c3cc(C)on3)cc2OC[C@H](C)N(C)C[C@@H]1C	x	-2	x	x	x	x
COc1ccc(NC(=O)N2CCCCN3[C@@H](CO)[C@@H](c4ccc(C#Cc5ccccn5)cc4)[C@@H]3C2)cc1	8	62*	x	x	x	x
